Some test systems named below: DU-145 prostate; K-562 leukemia; MALME-3M melanoma; MDA-MB-231 breast; RXF 393 renal; SF-268 CNS; SF-295 CNS; SF-539 CNS; UACC-257 melanoma; M14 melanoma; HCT-15 colon; HT29 colon; SNB-75 CNS; SNB-19 CNS; U251 CNS; PC-3 prostate; SK-MEL-5 melanoma; UACC-62 melanoma; LOX IMVI melanoma; SK-MEL-28 melanoma.
Test in all cases: NCI-60 one-dose screen, 48 h (100 = growth as untreated, 0 = no growth, -100 = all killed)
Holding throughout (details): 10 µM unless noted

This is part of a sample that, as a whole, favours compounds with a hit. Of some 83,000 tested, about 20% had one in any assay.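 How to read the values: 0–100, growth inhibition (40 = 60% inhibited); 0, no net growth; -100 to 0, cell death (-40 = 40% of starting cells died; -100 = all dead).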 Unmarked numbers belong to inactive results. The source made the active and inactive calls. Rule for the calls: active = growth percent below 10; inactive = the rest.

For the compound `CC1(C)CC[C@]2(CO)CC[C@]3(C)[C@H](CC[C@@H]4[C@@]5(C)CCCNC(C)(C)[C@@H]5CC[C@]43C)[C@H]2[C@H]1O`, the growth with DU-145 prostate was 94.5%; in the assay with K-562 leukemia, 8.95% (active); with MALME-3M melanoma, 78.5%; with MDA-MB-231 breast, 91%; in the assay with RXF 393 renal, 92%; with SF-268 CNS, 94.9%. In addition, the growth in the assay on SF-295 CNS was 105%; with SF-539 CNS, 74.9%; in the assay with UACC-257 melanoma it was 82.5%; with M14 melanoma it was 95.1%; with HCT-15 colon it was 34.3%; with HT29 colon, 17.6%. The growth is 80.1% in the assay on SNB-75 CNS; 97.6% in the assay with SNB-19 CNS; 56.1% in the assay on U251 CNS; 64.7% in the assay on PC-3 prostate; 92.8% in the assay with SK-MEL-5 melanoma; 95.9% in the assay with UACC-62 melanoma. The results for the growth in the assay with LOX IMVI melanoma and in the assay with SK-MEL-28 melanoma were 69.4% and 93.9%, respectively.
Turning to `CCc1ccc(CCC(=O)Nc2ncc(Cc3cc(Cl)ccc3Cl)s2)o1`, the growth with DU-145 prostate was 18.5%; with K-562 leukemia, 9.71% (active); with MALME-3M melanoma it was 43.5%; with MDA-MB-231 breast, 28.6%; in the assay with RXF 393 renal, -32.5% (active); in the assay on SF-268 CNS, 60.9%. Further, the growth in the assay with SF-295 CNS is 6.84% (active); with SF-539 CNS it was -6.72% (active); in the assay on UACC-257 melanoma it was 69.9%; in the assay on M14 melanoma, 6.6% (active); in the assay on HCT-15 colon, 13%; in the assay on HT29 colon, 2.01% (active). Further, the growth is -12.1% (active) in the assay on SNB-75 CNS; 21% in the assay with SNB-19 CNS; 21.7% in the assay on U251 CNS; 23.8% in the assay on PC-3 prostate; 25.2% in the assay on SK-MEL-5 melanoma; 18.7% with UACC-62 melanoma. The figures for the growth in the assay on LOX IMVI melanoma and with SK-MEL-28 melanoma were 30.2% and 55.9%, respectively.
For the compound `CS(=O)(=O)Nc1cc(-c2ccc3ncc(C#N)c(Nc4ccc(F)c(Cl)c4)c3c2)cnc1Cl`, the growth in the assay with DU-145 prostate is 10.2%; with K-562 leukemia, 16.2%; with MALME-3M melanoma, -38.6% (active); with MDA-MB-231 breast it was -0.718% (active); in the assay with RXF 393 renal, -39.2% (active); with SF-268 CNS, 8.18% (active). The growth in the assay with SF-295 CNS is -28.2% (active); in the assay on SF-539 CNS, -27.4% (active); with UACC-257 melanoma, 4.72% (active); in the assay with M14 melanoma it was 11.2%; in the assay on HCT-15 colon it was 8.1% (active); with HT29 colon it was 1.84% (active). The growth with SNB-75 CNS is -6.88% (active); in the assay with SNB-19 CNS, 14.3%; in the assay with U251 CNS it was -15.4% (active); with PC-3 prostate it was 8.23% (active); with SK-MEL-5 melanoma it was -90% (active); in the assay on UACC-62 melanoma, -10.7% (active). In addition, the values for the growth in the assay on LOX IMVI melanoma and in the assay on SK-MEL-28 melanoma were -53.7% (active) and 5.07% (active), respectively.
Take `O=C(Cc1ccc(NC(=O)c2cccc(Cl)c2)cc1)NCc1ccccc1`: the growth in the assay with DU-145 prostate was 86.1%; in the assay on K-562 leukemia, 13.9%; with MALME-3M melanoma it was 61.3%; in the assay with MDA-MB-231 breast, 60.8%; with RXF 393 renal, 65%; in the assay on SF-268 CNS it was 61.7%. Moreover, the growth with SF-295 CNS was 41.3%; in the assay with SF-539 CNS, 36.7%; in the assay with UACC-257 melanoma, 69.1%; in the assay on M14 melanoma it was 18.7%; with HCT-15 colon, 27.1%; in the assay on HT29 colon it was 8.25% (active). Besides, the growth in the assay with SNB-75 CNS is 29.7%; in the assay on SNB-19 CNS, 47.5%; with U251 CNS, 33.3%; in the assay with PC-3 prostate, 48.8%; with SK-MEL-5 melanoma, 7.53% (active); in the assay with UACC-62 melanoma it was 37.2%. In the assay on SK-MEL-28 melanoma, the growth is 58.9%.
`CN1CCN(Cc2ccc(NC(=O)c3cncc(C#Cc4cnc(N)c5ncccc45)c3)cc2C(F)(F)F)CC1`: the growth with DU-145 prostate is 18.1%; in the assay on K-562 leukemia, 13.9%; in the assay with MALME-3M melanoma, -73.5% (active); in the assay on MDA-MB-231 breast, -78.7% (active); with RXF 393 renal, -83.9% (active); in the assay with SF-268 CNS, -18.1% (active). For the same compound, the growth in the assay on SF-295 CNS is 31.2%; with SF-539 CNS, -87% (active); in the assay on UACC-257 melanoma, 17.1%; in the assay on M14 melanoma, -87% (active); in the assay with HCT-15 colon, -30.2% (active); in the assay on HT29 colon, -50.2% (active). Further, the growth with SNB-75 CNS was -76.8% (active); in the assay on SNB-19 CNS it was 44.3%; in the assay on U251 CNS it was -37.6% (active); with PC-3 prostate, 13.6%; with SK-MEL-5 melanoma it was -91.9% (active); in the assay with LOX IMVI melanoma, -83.6% (active). In the assay on SK-MEL-28 melanoma, the growth was -86.8% (active).
Take `C=C1CC[C@@H]2[C@](C)(COC(C)=O)[C@H](OC(C)=O)CC[C@@]2(C)[C@@H]1CC(Nc1ccc(S(=O)(=O)NC(C)=O)cc1)C1=CCOC1=O` (stereo partly specified): the growth was 0.37% (active) in the assay with DU-145 prostate; 4.81% (active) in the assay on K-562 leukemia; -43.6% (active) with MALME-3M melanoma; -38.7% (active) with MDA-MB-231 breast; -75.8% (active) in the assay with RXF 393 renal; 6.72% (active) in the assay on SF-268 CNS. The growth in the assay with SF-295 CNS is 58.4%; in the assay on SF-539 CNS, -76.7% (active); with UACC-257 melanoma, -10.6% (active); with M14 melanoma it was -35.1% (active); in the assay with HCT-15 colon, -49.5% (active); in the assay with HT29 colon, -69.9% (active). For the same compound, the growth in the assay on SNB-75 CNS was 26.3%; in the assay with SNB-19 CNS, 23%; with U251 CNS it was -65.5% (active); in the assay on PC-3 prostate it was 0.695% (active); in the assay on SK-MEL-5 melanoma, 7.36% (active); in the assay on LOX IMVI melanoma it was -85.8% (active). In the assay on SK-MEL-28 melanoma, the growth is -36.6% (active).
In the case of `O=c1nc(-c2ccccc2)c2cc(-c3ccc(C(F)(F)F)nc3)ccc2[nH]1`, the growth was 103% in the assay with DU-145 prostate; 103% in the assay on K-562 leukemia; 111% with MALME-3M melanoma; 91.9% with MDA-MB-231 breast; 105% with RXF 393 renal; 98.1% in the assay on SF-268 CNS. Further, the growth in the assay on SF-295 CNS was 103%; with SF-539 CNS it was 93.2%; with UACC-257 melanoma, 109%; in the assay on M14 melanoma, 98.6%; with HCT-15 colon, 97.8%; in the assay with HT29 colon, 111%. The growth in the assay on SNB-75 CNS is 117%; in the assay on SNB-19 CNS, 101%; in the assay with U251 CNS, 105%; with PC-3 prostate, 96.2%; in the assay on SK-MEL-5 melanoma, 94.8%; in the assay on UACC-62 melanoma it was 97.3%. The growth in the assay with SK-MEL-28 melanoma was 108%.

The values are drawn from PubChem BioAssay (NCI).
